# Reference: PubChem BioAssay (NCI)
# The panel holds about 79,000 compounds, 15% with a hit somewhere; the sample as a whole holds those more often. Values without a mark were called inactive. Active and inactive are the calls of the source. Cut-off read from the data, not from the text of the source: active = growth inhibition above about 70%; inactive = the rest.
# Key:
# [1] = NCI Yeast Anticancer Drug Screen. Data for the rad52 strain (AID 147);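 note: 0% = growth of vehicle-treated control cultures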; details: S. cerevisiae rad52 mutant growth inhibition, active compounds read high
# Summary of the method: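 The repair-mutant yeast strain was incubated with compounds, then growth was read and inhibition derived relative to vehicle.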
# [2] = NCI Yeast Anticancer Drug Screen. Data for the wt1 strain (AID 149);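 note: 0% = growth of vehicle-treated wt1 cultures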; details: S. cerevisiae wt1 strain (SPY 50644) growth inhibition, active compounds read high
# Summary of the method: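 Each compound is tested on wt1 yeast and the loss of growth versus vehicle gives the inhibition value.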
# [3] = NCI Yeast Anticancer Drug Screen. Data for the rad50EPP+ strain (AID 151);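 note: 0% = growth of vehicle-treated control cultures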; details: S. cerevisiae rad50 mutant strain, active compounds read high
# Summary of the method: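 Vehicle-normalised growth inhibition; rad50EPP+ yeast strain, altered in DNA damage repair, compound-treated.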
# [4] = NCI Yeast Anticancer Drug Screen. Data for the mgt1 strain (AID 153); details: S. cerevisiae mgt1 mutant growth inhibition, active compounds read high
# Summary of the method: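 Vehicle-normalized growth inhibition is determined in mgt1 yeast, a strain selected for a defined alteration in DNA repair or cell cycle control.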
# [5] = NCI Yeast Anticancer Drug Screen. Data for the rad50 strain (AID 155);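 note: 0% = growth of vehicle-only cultures of the same strain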; details: S. cerevisiae rad50 strain growth inhibition, active compounds read high
# Summary of the method: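 Vehicle-treated cultures provide the reference for the growth inhibition reported for compound-exposed, repair-deficient yeast.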
# [6] = NCI Yeast Anticancer Drug Screen. Data for the mec2-1 strain (AID 157); details: S. cerevisiae mec2-1 strain, active compounds read high
# Summary of the method: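 Mutant yeast (mec2-1) grown with compound; growth inhibition relative to vehicle control reported.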
# [7] = NCI Yeast Anticancer Drug Screen. Data for the rad14 strain (AID 159);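 note: 0% = growth of vehicle-treated control cultures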; details: S. cerevisiae rad14 strain growth inhibition, active compounds read high
# Summary of the method: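 Inhibition of growth is reported for a repair-deficient yeast mutant following compound treatment, calculated relative to cultures that received vehicle.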
# [8] = NCI Yeast Anticancer Drug Screen. Data for the sgs1 mgt1 strain (AID 161);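 note: 0% = growth of cultures given vehicle only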; details: S. cerevisiae sgs1 mgt1 strain, active compounds read high
# Summary of the method: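 Compounds are added to genetically altered yeast, and growth is compared with cultures given vehicle alone to give percent inhibition.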
# [9] = NCI Yeast Anticancer Drug Screen. Data for the CLN2oe strain (AID 163);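 note: 0% = growth of vehicle-only control cultures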; details: S. cerevisiae CLN2oe strain, active compounds read high
# Summary of the method: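 Compounds are applied to yeast harbouring a defined cell-cycle control change; reduced growth compared with vehicle-treated controls gives the value.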
# [10] = NCI Yeast Anticancer Drug Screen. Data for the cln2 rad14 strain (AID 165);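 note: 0% = growth equal to vehicle treated cultures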; details: S. cerevisiae cln2 rad14 strain, active compounds read high
# Summary of the method: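 Readout is yeast growth inhibition versus vehicle-treated controls, using a strain with cln2 and rad14 alterations exposed to compound.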
# [11] = NCI Yeast Anticancer Drug Screen. Data for the bub3 strain (AID 167); details: S. cerevisiae bub3 mutant strain, active compounds read high
# Summary of the method: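 Mutant yeast screening strain plus compound; vehicle-treated cultures serve as the 0% inhibition reference.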
# [12] = NCI Yeast Anticancer Drug Screen. Data for the wt2 strain (AID 169); details: S. cerevisiae wt2 strain growth inhibition, active compounds read high
# Summary of the method: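 Against vehicle-treated controls, the growth of yeast exposed to each compound was compared, and the inhibition was recorded.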
# [13] = NCI Yeast Anticancer Drug Screen. Data for the mlh1 strain (AID 171);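 note: 0% = growth of vehicle-treated control cultures of the same strain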; details: S. cerevisiae mlh1 strain growth inhibition, active compounds read high
# Summary of the method: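 Measured: yeast growth. Reference: vehicle-treated controls. Organism: strain with a defined alteration affecting DNA damage repair or cell cycle control, treated with compound.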
# [14] = NCI Yeast Anticancer Drug Screen. Data for the sgs1 strain (AID 173);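 note: 0% = growth of vehicle-only control cultures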; details: S. cerevisiae sgs1 mutant, active compounds read high
# Summary of the method: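 Each compound was added to cultures of the altered yeast strain. Growth was recorded, and inhibition was derived by comparison with vehicle controls.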
# [15] = NCI Yeast Anticancer Drug Screen. Data for the mlh1 rad18 strain (AID 175); details: S. cerevisiae mlh1 rad18 strain growth inhibition, active compounds read high
# Summary of the method: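 Genetically defined yeast (DNA repair-deficient) exposed to compounds; growth inhibition determined relative to vehicle.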
# [16] = NCI Yeast Anticancer Drug Screen. Data for the rad18 strain (AID 177); details: S. cerevisiae rad18 mutant growth inhibition, active compounds read high
# Summary of the method: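 Vehicle-treated cultures served as the baseline for scoring compound-induced growth inhibition in DNA-repair-mutant yeast.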
# [17] = at 5.0 µM (retest, dose inferred, filed as 0.5)
# [18] = at 50.0 µM (retest, dose inferred, filed as 5.0)
smiles,measurement,setting,value
CN(C)N=Nc1ccccc1C(=O)NC#N,growth inhibition,[1]; at 1.2 µM,8%
same,growth inhibition,[1]; at 3.7 µM,0%
same,growth inhibition,[1]; at 11.0 µM,83% (active)
same,growth inhibition,[1]; at 33.0 µM,98% (active)
same,growth inhibition,[1]; at 100.0 µM,98% (active)
same,growth inhibition,[2]; at 1.2 µM,-8%
same,growth inhibition,[2]; at 3.7 µM,-2%
same,growth inhibition,[2]; at 11.0 µM,97% (active)
same,growth inhibition,[2]; at 33.0 µM,98% (active)
same,growth inhibition,[2]; at 100.0 µM,99% (active)
same,growth inhibition,[3]; at 1.2 µM,7%
same,growth inhibition,[3]; at 3.7 µM,0%
same,growth inhibition,[3]; at 11.0 µM,13%
same,growth inhibition,[3]; at 33.0 µM,98% (active)
same,growth inhibition,[3]; at 100.0 µM,98% (active)
same,growth inhibition,[4]; at 1.2 µM,-1%
same,growth inhibition,[4]; at 3.7 µM,20%
same,growth inhibition,[4]; at 11.0 µM,98% (active)
same,growth inhibition,[4]; at 33.0 µM,99% (active)
same,growth inhibition,[4]; at 100.0 µM,98% (active)
same,growth inhibition,[5]; at 1.2 µM,-5%
same,growth inhibition,[5]; at 3.7 µM,-14%
same,growth inhibition,[5]; [17],18%
same,growth inhibition,[5]; at 11.0 µM,97% (active)
same,growth inhibition,[5]; at 33.0 µM,98% (active)
same,growth inhibition,[5]; [18],98% (active)
same,growth inhibition,[5]; at 50.0 µM,90% (active)
same,growth inhibition,[5]; at 100.0 µM,94% (active)
same,growth inhibition,[6]; at 1.2 µM,-12%
same,growth inhibition,[6]; at 3.7 µM,0%
same,growth inhibition,[6]; [17],8%
same,growth inhibition,[6]; at 11.0 µM,97% (active)
same,growth inhibition,[6]; at 33.0 µM,99% (active)
same,growth inhibition,[6]; [18],99% (active)
same,growth inhibition,[6]; at 50.0 µM,91.5% (active)
same,growth inhibition,[6]; at 100.0 µM,95% (active)
same,growth inhibition,[7]; at 1.2 µM,-17%
same,growth inhibition,[7]; at 3.7 µM,-14%
same,growth inhibition,[7]; at 11.0 µM,75% (active)
same,growth inhibition,[7]; at 33.0 µM,98% (active)
same,growth inhibition,[7]; at 100.0 µM,96% (active)
same,growth inhibition,[8]; [17],36%
same,growth inhibition,[8]; [18],53%
same,growth inhibition,[8]; at 50.0 µM,91.5% (active)
same,growth inhibition,[9]; at 1.2 µM,23%
same,growth inhibition,[9]; at 3.7 µM,22%
same,growth inhibition,[9]; at 11.0 µM,98% (active)
same,growth inhibition,[9]; at 33.0 µM,99% (active)
same,growth inhibition,[9]; at 100.0 µM,99% (active)
same,growth inhibition,[10]; [17],35%
same,growth inhibition,[10]; [18],67%
same,growth inhibition,[10]; at 50.0 µM,89.8% (active)
same,growth inhibition,[11]; at 1.2 µM,13%
same,growth inhibition,[11]; at 3.7 µM,10%
same,growth inhibition,[11]; [17],39%
same,growth inhibition,[11]; at 11.0 µM,98% (active)
same,growth inhibition,[11]; at 33.0 µM,99% (active)
same,growth inhibition,[11]; [18],77% (active)
same,growth inhibition,[11]; at 50.0 µM,90.2% (active)
same,growth inhibition,[11]; at 100.0 µM,99% (active)
same,growth inhibition,[12]; at 1.2 µM,-8%
same,growth inhibition,[12]; at 3.7 µM,-1%
same,growth inhibition,[12]; at 11.0 µM,98% (active)
same,growth inhibition,[12]; at 33.0 µM,99% (active)
same,growth inhibition,[12]; at 100.0 µM,99% (active)
same,growth inhibition,[13]; at 1.2 µM,1%
same,growth inhibition,[13]; at 3.7 µM,4%
same,growth inhibition,[13]; at 11.0 µM,93% (active)
same,growth inhibition,[13]; at 33.0 µM,99% (active)
same,growth inhibition,[13]; at 100.0 µM,98% (active)
same,growth inhibition,[14]; at 1.2 µM,-6%
same,growth inhibition,[14]; at 3.7 µM,-24%
same,growth inhibition,[14]; at 11.0 µM,98% (active)
same,growth inhibition,[14]; at 33.0 µM,98% (active)
same,growth inhibition,[14]; at 100.0 µM,99% (active)
same,growth inhibition,[15]; [17],5%
same,growth inhibition,[15]; [18],98% (active)
same,growth inhibition,[15]; at 50.0 µM,89.4% (active)
same,growth inhibition,[16]; at 1.2 µM,12%
same,growth inhibition,[16]; at 3.7 µM,5%
same,growth inhibition,[16]; at 11.0 µM,97% (active)
same,growth inhibition,[16]; at 33.0 µM,99% (active)
same,growth inhibition,[16]; at 100.0 µM,95% (active)
